Experimental data taken from PubChem BioAssay.
Calls of active or inactive are those of the source.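 The calls were made as follows, unless noted: active = fluorescence slope higher than the sample average by over 3 SD (cut at about -0.22 in these data, passing the limit was not always enough); inactive = the rest.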

Columns and labels:
[1] = inhibitors of TNFa-induced NFkB p65 translocation, primary screen, imaging, HUVEC, MLSMR starter and 10KST1 sets (AID 438;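 active = inhibition above 20% together with a positive visual image hit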;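 also: compound added about 3h40 before a 20 min TNFalpha stimulation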;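 as to inhibition: signal is the nuclear over cytoplasmic p65 intensity ratio per well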); conditions: HUVEC TNFa-induced p65 nuclear translocation; cell count: measured here: nuclei count (cytotoxicity indicator), at 2.08 µM; inhibition: at 2 µM, stronger effect = higher value, 0% TNFa-plus-vehicle, 100% no-TNFa wells
[2] = inhibitors of mutant huntingtin aggregation, primary screen, imaging, exon1htt(103Q)mCFP cells, high-content imaging (AID 483;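 active = visual image review flags a hit and inhibition of aggregation exceeds 20%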;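 also: compound exposure lasted 3 days before fixation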;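 as to nuclei count: percent of the per-plate median nuclei count of sample wells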); conditions: exon1htt(103Q)mCFP cell line, aggregate imaging, at 2 µM; inhibition of aggregation: stronger effect = higher value; nuclei count: measured here: cell count, toxicity
[3] = inhibitors of E-selectin induction by TNFa, primary screen, imaging, HUVEC, immunofluorescence, MLSMR starter and 10KST1 sets (AID 487;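 active = visually confirmed hit in the image check and inhibition above 20%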;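 as to inhibition: signal is fraction of cell area covered by stained E-selectin grains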;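 as to nuclei count: 100% = median nuclei count of all wells on the same plate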); conditions: HUVEC TNFalpha-induced E-selectin immunofluorescence imaging, at 2 µM; inhibition: stronger effect = higher value; nuclei count: measured here: cell number, toxicity
[4] = target: Voltage-gated potassium channel subunit beta-2 (Rattus norvegicus) (UniProt P62483); assay: KvBeta enzyme negative modulators, primary screen, biochemical, NADPH fluorescence (AID 622); conditions: recombinant KvBeta, 4-cyanobenzaldehyde reduction, at 10 µM, stronger effect = higher value;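 also: slope of raw intensity against log time taken from 70 to 1610 s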
[5] = target: Voltage-gated potassium channel subunit beta-2 (Rattus norvegicus) (UniProt P62483); assay: KvBeta positive modulators, primary screen, biochemical, NADPH fluorescence (AID 623;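 active = NADPH fluorescence slope more negative than the mean of all samples by about 3 SD, 99.7% confidence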;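 also: fluorescence intensity change per second fitted from 20 to 320 s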); conditions: Recombinant KvBeta, NADPH fluorescence decrease slope, 10 min; at 10 µM; stronger effect = lower value
[6] = target: Alpha-2C adrenergic receptor (Homo sapiens) (UniProt P18825); assay: modulators of alpha2C/GIRK thallium flux, primary screen, cell-based, HEK293 alpha2C/GIRK1/2 (AID 624;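 active = fluorescence slope after compound addition differing from the mean of all screened samples at 99.7% confidence, in either direction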;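 also: slope of fluorescence ratio to pre-addition baseline per second over 15 to 24 s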); conditions: thallium flux BTC fluorescence, at 10 µM, actives lie on both sides
[7] = inhibitors of Sendai virus-induced IRF3 signaling, primary screen, TLR/RLR signaling modifier project, cell-based, Sendai virus stimulus, luciferase, 10K MLSCN set (AID 602276;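 active = inhibition at or above 50% at 10 µM; inactive = inhibition below 50%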;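 also: firefly luciferase from ISG56 promoter only with Renilla not read in this screen; 0% = Sendai virus plus DMSO and 100% = medium plus DMSO without virus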); conditions: HEK293 RL24 IRF3 luciferase reporter, at 10 µM, stronger effect = higher value
[8] = inhibitors of poly I:C-induced TLR3 signaling, primary screen, cell-based, poly I:C stimulus, luciferase, 10K MLSCN set (AID 602277;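 active = inhibition of the reporter signal at or above 50%; inactive = inhibition below 50%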); conditions: HEK293-TLR3 RL24 IRF3 luciferase reporter, at 10 µM, stronger effect = higher value

Alpha-2C adrenergic receptor (Homo sapiens), sequence (P18825 whole entry, looked up): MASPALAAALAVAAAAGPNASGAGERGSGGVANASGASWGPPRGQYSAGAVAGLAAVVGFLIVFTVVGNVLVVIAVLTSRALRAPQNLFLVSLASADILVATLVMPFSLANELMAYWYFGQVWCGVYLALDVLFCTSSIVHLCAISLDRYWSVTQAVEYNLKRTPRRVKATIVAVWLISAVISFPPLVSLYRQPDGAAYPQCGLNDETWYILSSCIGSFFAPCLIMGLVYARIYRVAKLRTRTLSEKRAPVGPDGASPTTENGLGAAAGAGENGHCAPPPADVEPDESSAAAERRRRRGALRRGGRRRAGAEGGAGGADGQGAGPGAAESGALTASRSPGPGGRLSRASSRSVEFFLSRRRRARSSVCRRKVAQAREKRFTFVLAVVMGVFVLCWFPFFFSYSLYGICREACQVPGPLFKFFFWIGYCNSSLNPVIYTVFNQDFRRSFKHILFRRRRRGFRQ
Voltage-gated potassium channel subunit beta-2 (Rattus norvegicus), sequence (P62483 whole entry, looked up): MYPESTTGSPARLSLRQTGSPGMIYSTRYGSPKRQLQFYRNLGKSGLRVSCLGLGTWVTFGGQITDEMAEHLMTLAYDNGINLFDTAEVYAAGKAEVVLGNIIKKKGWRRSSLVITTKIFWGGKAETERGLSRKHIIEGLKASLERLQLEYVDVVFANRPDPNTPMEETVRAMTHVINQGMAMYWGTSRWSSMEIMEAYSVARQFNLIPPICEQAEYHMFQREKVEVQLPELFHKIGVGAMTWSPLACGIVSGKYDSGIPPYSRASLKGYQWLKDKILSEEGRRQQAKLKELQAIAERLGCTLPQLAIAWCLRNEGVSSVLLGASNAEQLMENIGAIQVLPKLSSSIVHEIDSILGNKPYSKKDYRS

Structure (SMILES): CCOC(=O)c1c(C)[nH]c(C)c1C(=O)COc1ccc(NC(=O)c2ccco2)cc1
- cell count [1]: 426
- inhibition [1]: -10.7% (inactive)
- inhibition of aggregation [2]: 8.3% (inactive)
- nuclei count [2]: 102%
- inhibition [3]: -423% (inactive)
- nuclei count [3]: 144%
- fluorescence slope [4]: -0.646 (inactive)
- NADPH fluorescence slope [5]: 1.7e-05 (inactive)
- slope [6]: 0.00505 (inactive)
- inhibition [7]: 14.6% (inactive)
- inhibition [8]: 20.5% (inactive)

Structure (SMILES): CCOC(=O)C1CCCN(C/C(O)=C(\C#N)c2nc(-c3ccc(Cl)cc3)cs2)C1 (centres undefined)
- cell count [1]: 479
- inhibition [1]: 1% (inactive)
- inhibition of aggregation [2]: -6.9% (inactive)
- nuclei count [2]: 112%
- inhibition [3]: -39.9% (inactive)
- nuclei count [3]: 120%
- fluorescence slope [4]: -0.499 (inactive)
- NADPH fluorescence slope [5]: -3.4e-06 (inactive)
- slope [6]: 0.00581 (inactive)
- inhibition [7]: 14.3% (inactive)
- inhibition [8]: 2.09% (inactive)

Structure (SMILES): CCOC(=O)C1CCN(C(c2cc3cc(C)cc(C)c3[nH]c2=O)c2nnnn2C2CCCCC2)CC1 (centres undefined)
- cell count [1]: 444
- inhibition [1]: -8.2% (inactive)
- inhibition of aggregation [2]: -7.5% (inactive)
- nuclei count [2]: 77.4%
- inhibition [3]: -75.4% (inactive)
- nuclei count [3]: 159%
- fluorescence slope [4]: -0.625 (inactive)
- NADPH fluorescence slope [5]: -3.6e-06 (inactive)
- slope [6]: 0.00591 (inactive)
- inhibition [7]: 13.6% (inactive)
- inhibition [8]: 38.3% (inactive)

Structure (SMILES): O=C(COc1ccc(S(=O)(=O)NC2CCCCC2)cc1Cl)NCC1CCCO1 (centres undefined)
- cell count [1]: 310
- inhibition [1]: -13.4% (inactive)
- inhibition of aggregation [2]: -14.2% (inactive)
- nuclei count [2]: 124%
- inhibition [3]: -111% (inactive)
- nuclei count [3]: 95.6%
- fluorescence slope [4]: -0.415 (inactive)
- NADPH fluorescence slope [5]: -1.9e-05 (inactive)
- slope [6]: 0.00646 (inactive)
- inhibition [7]: 3.07% (inactive)
- inhibition [8]: 9.97% (inactive)

Structure (SMILES): CC(C)N(C(=O)N1CCC(c2nc(-c3ccncc3)no2)CC1)C(C)C
- cell count [1]: 653
- inhibition [1]: -7.5% (inactive)
- inhibition of aggregation [2]: 8.3% (inactive)
- nuclei count [2]: 102%
- inhibition [3]: -95.9% (inactive)
- nuclei count [3]: 106%
- fluorescence slope [4]: -0.354 (inactive)
- NADPH fluorescence slope [5]: -3.3e-05 (inactive)
- slope [6]: 0.00413 (inactive)
- inhibition [7]: 0.899% (inactive)
- inhibition [8]: -5.83% (inactive)

Structure (SMILES): Brc1ccc(-c2csc(/N=C/N3CCOCC3)n2)cc1
- cell count [1]: 531
- inhibition [1]: -3.6% (inactive)
- inhibition of aggregation [2]: -0.1% (inactive)
- nuclei count [2]: 97.4%
- inhibition [3]: 13.5% (inactive)
- nuclei count [3]: 102%
- fluorescence slope [4]: -0.521 (inactive)
- NADPH fluorescence slope [5]: -8.8e-05 (inactive)
- slope [6]: 0.00566 (inactive)
- inhibition [7]: -73.1% (inactive)
- inhibition [8]: -171% (inactive)

Structure (SMILES): O=C(NC1=NCCS1)c1nc(-c2ccccc2)n(-c2ccccc2)n1
- cell count [1]: 495
- inhibition [1]: 4.7% (inactive)
- inhibition of aggregation [2]: 1% (inactive)
- nuclei count [2]: 109%
- inhibition [3]: -60.7% (inactive)
- nuclei count [3]: 113%
- fluorescence slope [4]: -0.405 (inactive)
- NADPH fluorescence slope [5]: -4.9e-05 (inactive)
- slope [6]: 0.00535 (inactive)
- inhibition [7]: 8.38% (inactive)
- inhibition [8]: 11.1% (inactive)

Structure (SMILES): CCc1ccc(NC(=O)CSc2nnc(Cc3cccn3C)n2-c2ccc(OC)cc2)cc1
- cell count [1]: 891
- inhibition [1]: 7.4% (inactive)
- inhibition of aggregation [2]: -2.2% (inactive)
- nuclei count [2]: 111%
- inhibition [3]: -54.1% (inactive)
- nuclei count [3]: 117%
- fluorescence slope [4]: -0.609 (inactive)
- NADPH fluorescence slope [5]: 1.4e-05 (inactive)
- slope [6]: 0.00529 (inactive)
- inhibition [7]: 20.1% (inactive)
- inhibition [8]: 23.6% (inactive)

Structure (SMILES): CN(Cc1ccccc1)C(=O)c1ccccc1NC(=O)c1ccco1
- cell count [1]: 349
- inhibition [1]: -9.3% (inactive)
- inhibition of aggregation [2]: -4.5% (inactive)
- nuclei count [2]: 86%
- inhibition [3]: -102% (inactive)
- nuclei count [3]: 130%
- fluorescence slope [4]: -0.333 (inactive)
- NADPH fluorescence slope [5]: -6e-05 (inactive)
- slope [6]: 0.00495 (inactive)
- inhibition [7]: -13.9% (inactive)
- inhibition [8]: 98.1% (active)

Structure (SMILES): COc1ccccc1S(=O)(=O)Cc1ccc(C(=O)N2CCN(c3ccc(C)cc3)C(C)C2)o1 (centres undefined)
- cell count [1]: 566
- inhibition [1]: 6.1% (inactive)
- inhibition of aggregation [2]: -8.4% (inactive)
- nuclei count [2]: 117%
- inhibition [3]: -2.9% (inactive)
- nuclei count [3]: 91.7%
- fluorescence slope [4]: -0.527 (inactive)
- NADPH fluorescence slope [5]: -2.9e-05 (inactive)
- slope [6]: 0.00593 (inactive)
- inhibition [7]: 16.6% (inactive)
- inhibition [8]: 22.5% (inactive)

Structure (SMILES): O=C(NCC(c1cccnc1)N1CCOCC1)c1ccco1 (centres undefined)
- cell count [1]: 453
- inhibition [1]: 2.4% (inactive)
- inhibition of aggregation [2]: -3.5% (inactive)
- nuclei count [2]: 100%
- inhibition [3]: -42.3% (inactive)
- nuclei count [3]: 129%
- fluorescence slope [4]: -0.336 (inactive)
- NADPH fluorescence slope [5]: 3.2e-06 (inactive)
- slope [6]: 0.00285 (inactive)
- inhibition [7]: 15.9% (inactive)
- inhibition [8]: 31% (inactive)

Structure (SMILES): O=c1c2ccccc2nc2n1CCN2
- cell count [1]: 338
- inhibition [1]: 4.6% (inactive)
- inhibition of aggregation [2]: -10.3% (inactive)
- nuclei count [2]: 108%
- inhibition [3]: -115% (inactive)
- nuclei count [3]: 131%
- fluorescence slope [4]: -0.573 (inactive)
- NADPH fluorescence slope [5]: 7.7e-06 (inactive)
- slope [6]: 0.00443 (inactive)
- inhibition [7]: 21.2% (inactive)
- inhibition [8]: 20.6% (inactive)

Structure (SMILES): O=C(Nc1nc(-c2cccs2)cs1)c1cccc(S(=O)(=O)N2CCCCC2)c1
- cell count [1]: 503
- inhibition [1]: 0% (inactive)
- inhibition of aggregation [2]: -5.4% (inactive)
- nuclei count [2]: 110%
- inhibition [3]: -108% (inactive)
- nuclei count [3]: 124%
- fluorescence slope [4]: -0.479 (inactive)
- NADPH fluorescence slope [5]: -2.5e-05 (inactive)
- slope [6]: 0.00684 (inactive)
- inhibition [7]: 6.17% (inactive)
- inhibition [8]: -7.26% (inactive)

Structure (SMILES): COCCn1c(SCC(=O)Nc2cccc(OC)c2)nnc1-c1ccccc1
- cell count [1]: 690
- inhibition [1]: 2.1% (inactive)
- inhibition of aggregation [2]: 6.3% (inactive)
- nuclei count [2]: 96.7%
- inhibition [3]: -16% (inactive)
- nuclei count [3]: 117%
- fluorescence slope [4]: -0.492 (inactive)
- NADPH fluorescence slope [5]: -3.1e-05 (inactive)
- slope [6]: 0.00579 (inactive)
- inhibition [7]: -0.479% (inactive)
- inhibition [8]: 19.1% (inactive)
